Common to all, as to test: PBM; 200 nM protein, PBS
Common to all, as to conditions: dsDNA, one strand shown

Assay [1] has as its target HOXB9 (Homo sapiens, UniProt P17482 171-250, T197M).
Assay [2] addresses HOXC9 (Homo sapiens, UniProt P31274 178-260, K195R).
Assay [3] concerns the target HOXC10 (Homo sapiens, UniProt Q9NYD6 254-340).
Assay [4] has as its target HOXB9 (Homo sapiens, UniProt P17482 171-250).
Assay [5] addresses HOXC9 (Homo sapiens, UniProt P31274 178-260).
Assay [6] has as its target HOXD13 (Homo sapiens, UniProt P35453 263-343, T313R).
In assay [7] the target is HOXC9 (Homo sapiens, UniProt P31274 178-260, R193K).
In assay [8] the target is HOXD13 (Homo sapiens, UniProt P35453 263-343).
Assay [9] addresses HOXC10 (Homo sapiens, UniProt Q9NYD6 254-340, K271E).
The target in assay [10] is HOXD13 (Homo sapiens, UniProt P35453 263-343, T313A).
Assay [11] concerns the target HOXB9 (Homo sapiens, UniProt P17482 171-250, R186Q).
The target in assay [12] is HOXC9 (Homo sapiens, UniProt P31274 178-260, R222W).
Sequence of HOXC9 (Homo sapiens, UniProt P31274 178-260, R222W) (P31274 178-260 R222W): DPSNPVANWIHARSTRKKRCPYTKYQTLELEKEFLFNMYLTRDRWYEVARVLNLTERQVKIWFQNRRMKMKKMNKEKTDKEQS

Sequence of HOXB9 (Homo sapiens, UniProt P17482 171-250) (P17482 171-250): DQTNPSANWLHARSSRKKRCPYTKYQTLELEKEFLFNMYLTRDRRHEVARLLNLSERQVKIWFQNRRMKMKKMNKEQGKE
Sequence of HOXD13 (Homo sapiens, UniProt P35453 263-343) (P35453 263-343): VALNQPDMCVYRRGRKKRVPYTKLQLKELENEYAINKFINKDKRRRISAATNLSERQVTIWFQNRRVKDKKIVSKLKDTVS
Sequence of HOXC10 (Homo sapiens, UniProt Q9NYD6 254-340) (Q9NYD6 254-340): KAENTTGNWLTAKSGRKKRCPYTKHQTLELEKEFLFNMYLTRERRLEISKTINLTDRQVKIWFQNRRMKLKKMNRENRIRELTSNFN
Sequence of HOXB9 (Homo sapiens, UniProt P17482 171-250, T197M) (P17482 171-250 T197M): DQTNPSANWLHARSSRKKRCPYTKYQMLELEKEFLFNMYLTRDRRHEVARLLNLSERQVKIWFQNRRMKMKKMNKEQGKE
Sequence of HOXD13 (Homo sapiens, UniProt P35453 263-343, T313R) (P35453 263-343 T313R): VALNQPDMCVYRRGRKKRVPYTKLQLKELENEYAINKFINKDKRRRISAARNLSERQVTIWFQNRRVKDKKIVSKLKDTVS
Sequence of HOXC9 (Homo sapiens, UniProt P31274 178-260, R193K) (P31274 178-260 R193K): as the sequence (P31274 178-260 R222W) above, with R16K, W45R counted along it
Sequence of HOXC9 (Homo sapiens, UniProt P31274 178-260) (P31274 178-260): as the sequence (P31274 178-260 R222W) above, with W45R counted along it
Sequence of HOXD13 (Homo sapiens, UniProt P35453 263-343, T313A) (P35453 263-343 T313A): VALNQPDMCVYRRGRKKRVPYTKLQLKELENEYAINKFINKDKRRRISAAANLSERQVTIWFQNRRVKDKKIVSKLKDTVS
Sequence of HOXC10 (Homo sapiens, UniProt Q9NYD6 254-340, K271E) (Q9NYD6 254-340 K271E): as the sequence (Q9NYD6 254-340) above, with K18E counted along it
Sequence of HOXC9 (Homo sapiens, UniProt P31274 178-260, K195R) (P31274 178-260 K195R): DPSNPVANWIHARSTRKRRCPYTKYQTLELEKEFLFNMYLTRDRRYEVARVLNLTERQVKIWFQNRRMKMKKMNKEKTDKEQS
Sequence of HOXB9 (Homo sapiens, UniProt P17482 171-250, R186Q) (P17482 171-250 R186Q): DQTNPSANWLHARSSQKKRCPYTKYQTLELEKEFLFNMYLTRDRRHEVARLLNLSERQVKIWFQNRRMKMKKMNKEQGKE

With GTTTATTA, the binding signal is 9.87 upbm affinity estimate (log intensity, higher = more binding, comparable within an allelic series) in the assay with HOXB9 [1]; 12.6 upbm affinity estimate (log intensity, higher = more binding, comparable within an allelic series) with HOXC9 [2]; 12.4 upbm affinity estimate (log intensity, higher = more binding, comparable within an allelic series) in the assay with HOXC10 [3]; 11.7 upbm affinity estimate (log intensity, higher = more binding, comparable within an allelic series) with HOXB9 [4]; 12.6 upbm affinity estimate (log intensity, higher = more binding, comparable within an allelic series) with HOXC9 [5]; 11 upbm affinity estimate (log intensity, higher = more binding, comparable within an allelic series) in the assay with HOXD13 [6]. Moreover, the binding signal with HOXC9 [7] was 12.6 upbm affinity estimate (log intensity, higher = more binding, comparable within an allelic series); with HOXD13 [8], 12 upbm affinity estimate (log intensity, higher = more binding, comparable within an allelic series); with HOXC10 [9] it was 11.6 upbm affinity estimate (log intensity, higher = more binding, comparable within an allelic series); with HOXD13 [10], 11.8 upbm affinity estimate (log intensity, higher = more binding, comparable within an allelic series); with HOXB9 [11], 11.5 upbm affinity estimate (log intensity, higher = more binding, comparable within an allelic series); in the assay with HOXC9 [12] it was 11.2 upbm affinity estimate (log intensity, higher = more binding, comparable within an allelic series).

On to ATAAAACA, for which the binding signal with HOXB9 [1] was 9.83 upbm affinity estimate (log intensity, higher = more binding, comparable within an allelic series); with HOXC9 [2], 12.4 upbm affinity estimate (log intensity, higher = more binding, comparable within an allelic series); with HOXC10 [3] it was 12.2 upbm affinity estimate (log intensity, higher = more binding, comparable within an allelic series); in the assay with HOXB9 [4], 11.8 upbm affinity estimate (log intensity, higher = more binding, comparable within an allelic series); with HOXC9 [5] it was 12.5 upbm affinity estimate (log intensity, higher = more binding, comparable within an allelic series); with HOXD13 [6] it was 10.7 upbm affinity estimate (log intensity, higher = more binding, comparable within an allelic series). Moreover, the binding signal with HOXC9 [7] is 12.5 upbm affinity estimate (log intensity, higher = more binding, comparable within an allelic series); in the assay with HOXD13 [8], 11.9 upbm affinity estimate (log intensity, higher = more binding, comparable within an allelic series); in the assay with HOXC10 [9] it was 11.6 upbm affinity estimate (log intensity, higher = more binding, comparable within an allelic series); with HOXD13 [10], 11.6 upbm affinity estimate (log intensity, higher = more binding, comparable within an allelic series); in the assay with HOXB9 [11], 11.5 upbm affinity estimate (log intensity, higher = more binding, comparable within an allelic series); with HOXC9 [12], 11.1 upbm affinity estimate (log intensity, higher = more binding, comparable within an allelic series).

In the case of GCTATAAA, the binding signal with HOXB9 [1] is 9.72 upbm affinity estimate (log intensity, higher = more binding, comparable within an allelic series); with HOXC9 [2], 12.7 upbm affinity estimate (log intensity, higher = more binding, comparable within an allelic series); in the assay with HOXC10 [3] it was 12.2 upbm affinity estimate (log intensity, higher = more binding, comparable within an allelic series); with HOXB9 [4] it was 12 upbm affinity estimate (log intensity, higher = more binding, comparable within an allelic series); in the assay with HOXC9 [5] it was 12.8 upbm affinity estimate (log intensity, higher = more binding, comparable within an allelic series); with HOXD13 [6], 10.9 upbm affinity estimate (log intensity, higher = more binding, comparable within an allelic series). The binding signal with HOXC9 [7] is 12.7 upbm affinity estimate (log intensity, higher = more binding, comparable within an allelic series); with HOXD13 [8], 12 upbm affinity estimate (log intensity, higher = more binding, comparable within an allelic series); with HOXC10 [9], 11.4 upbm affinity estimate (log intensity, higher = more binding, comparable within an allelic series); in the assay with HOXD13 [10] it was 11.7 upbm affinity estimate (log intensity, higher = more binding, comparable within an allelic series); in the assay with HOXB9 [11], 11.7 upbm affinity estimate (log intensity, higher = more binding, comparable within an allelic series); with HOXC9 [12], 11 upbm affinity estimate (log intensity, higher = more binding, comparable within an allelic series).

For the sequence ACAATAAA, the binding signal with HOXB9 [1] is 9.83 upbm affinity estimate (log intensity, higher = more binding, comparable within an allelic series); with HOXC9 [2], 12.6 upbm affinity estimate (log intensity, higher = more binding, comparable within an allelic series); in the assay with HOXC10 [3], 12.3 upbm affinity estimate (log intensity, higher = more binding, comparable within an allelic series); with HOXB9 [4] it was 12 upbm affinity estimate (log intensity, higher = more binding, comparable within an allelic series); with HOXC9 [5], 12.9 upbm affinity estimate (log intensity, higher = more binding, comparable within an allelic series); with HOXD13 [6], 10.9 upbm affinity estimate (log intensity, higher = more binding, comparable within an allelic series). The binding signal is 12.7 upbm affinity estimate (log intensity, higher = more binding, comparable within an allelic series) with HOXC9 [7]; 12.1 upbm affinity estimate (log intensity, higher = more binding, comparable within an allelic series) with HOXD13 [8]; 11.7 upbm affinity estimate (log intensity, higher = more binding, comparable within an allelic series) with HOXC10 [9]; 11.8 upbm affinity estimate (log intensity, higher = more binding, comparable within an allelic series) in the assay with HOXD13 [10]; 11.7 upbm affinity estimate (log intensity, higher = more binding, comparable within an allelic series) in the assay with HOXB9 [11]; 11.1 upbm affinity estimate (log intensity, higher = more binding, comparable within an allelic series) in the assay with HOXC9 [12].

For GTCGTTAA, the binding signal was 10 upbm affinity estimate (log intensity, higher = more binding, comparable within an allelic series) with HOXB9 [1]; 12.6 upbm affinity estimate (log intensity, higher = more binding, comparable within an allelic series) with HOXC9 [2]; 12.5 upbm affinity estimate (log intensity, higher = more binding, comparable within an allelic series) in the assay with HOXC10 [3]; 11.8 upbm affinity estimate (log intensity, higher = more binding, comparable within an allelic series) with HOXB9 [4]; 12.8 upbm affinity estimate (log intensity, higher = more binding, comparable within an allelic series) with HOXC9 [5]; 12.6 upbm affinity estimate (log intensity, higher = more binding, comparable within an allelic series) in the assay with HOXC9 [7]. Besides, the binding signal is 12.4 upbm affinity estimate (log intensity, higher = more binding, comparable within an allelic series) in the assay with HOXC10 [9]; 11.3 upbm affinity estimate (log intensity, higher = more binding, comparable within an allelic series) with HOXB9 [11]; 10.6 upbm affinity estimate (log intensity, higher = more binding, comparable within an allelic series) with HOXC9 [12].

Values taken from paper PMC11006913.
